Screening data (PubChem BioAssay)
COUP-TFII inh: inhibitors of human COUP-TFII (NR2F2). P24468. HEK293T NGFI-A luciferase reporter, luminescence. inhibition, % at 8.6 µM. 0.7% of 370,000 active;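 active means inhibition above a per-plate cutoff, mean inhibition of test wells between control levels plus 3 SD, cut at about 38% in these data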;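 further: cells cotransfected with COUP-TFII expression vector driving the NGFI-A reporter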
GalR3 antag: human GalR3 antagonism; HEK293 GalR3-CNG cAMP membrane potential fluorescence; galR3 body fused to GalR1 C-terminus; O60755; inhibition, % at 3 µM; 0.44% of 360,000 active;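 active means inhibition above the screen-wide average plus 3 SD, cut at about 13% in these data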;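 further: forskolin and galanin both at EC90 stimulate the cells; cAMP rise reported by CNG channel membrane potential dye signal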
Target sequence (O60755 1-299 limits assumed): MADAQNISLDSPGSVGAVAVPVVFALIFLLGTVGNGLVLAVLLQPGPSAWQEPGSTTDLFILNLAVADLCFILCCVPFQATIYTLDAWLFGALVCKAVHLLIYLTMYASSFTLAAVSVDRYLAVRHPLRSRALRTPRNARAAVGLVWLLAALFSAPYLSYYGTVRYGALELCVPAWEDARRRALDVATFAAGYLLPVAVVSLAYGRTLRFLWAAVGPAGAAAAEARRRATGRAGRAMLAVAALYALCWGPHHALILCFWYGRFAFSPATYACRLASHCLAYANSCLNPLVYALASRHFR
Cardio protect: modulators protecting cardiomyocytes from myocardial damage. H9c2 cardiomyocytes, H2O2 injury protection, ATPLite, 2 h. protection from H2O2 cell death, % at 20 µM. 0.63% of 360,000 active. AID 588492;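 active means compounds giving at least 50% protection of heart cells from peroxide-induced death in the single-dose screen, raw or plate-pattern-corrected value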
Gli-Sufu antag: blocks Gli-Sufu signaling in a luciferase reporter; Sufu-KO-LIGHT fibroblasts, Gli luciferase reporter luminescence; inhibition, % at 5 µM; 0.74% of 340,000 active;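 active means inhibition above about 55%, limit read from the data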
FXN GAA850 act: increases GAA850 frataxin promoter reporter activity; HEK293 lucGAA850 FXN promoter luciferase reporter, 24 h; percent of 10 µM SAHA response; AID 540364; 0.56% of 360,000 active; activation, % at 6 µM;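 active means activation above the average of all compounds screened plus 3 SD, cutoff fixed separately per campaign, cut at about 7.5% in these data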
SMARCA2 activ: activators of SMARCA2 function | MG213 cells, MMTV-luciferase reporter, dexamethasone, overnight | activation, % at 9.1 µM | 1% of 370,000 active; in the data active means activation above about 7.8%
Gli antag conf: confirmation of Gli-SUFU pathway antagonists. shares compounds with Gli-Sufu antag. 40% of 2,500 active. inhibition, % at 5 µM. Sufu-KO-LIGHT cells, Gli luciferase reporter, luminescence. AID 602428;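 active means mean inhibition at 5 µM reaching about 45%, limit read from the data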
SufuKO cytotox: counter-screen for Gli-SUFU antagonists: cytotoxicity. shares compounds with Gli-Sufu antag. Sufu-KO-LIGHT cells cytotoxicity, ATP luminescence. cytotoxicity, % at 5 µM. 32% of 2,500 active;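 active means mean cytotoxicity at 5 µM above about 25%, limit read from the data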;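 further: cells exposed to compound overnight for roughly 16 to 18 hours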
Wnt3a counter: Wnt3a reporter inhibition counter-screen | shares compounds with Gli-Sufu antag | Wnt-LIGHT cells, Wnt3a-driven luciferase reporter, luminescence | inhibition, % at 6.25 µM | 20% of 2,500 active;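 active means mean inhibition above about 25%, limit read from the data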
Numbers stand for hits; - = inactive; . = no result given. An excerpt weighted towards active compounds, which were near 3.4% of everything screened.

SMILES | COUP-TFII inh | GalR3 antag | Cardio protect | Gli-Sufu antag | FXN GAA850 act | SMARCA2 activ | Gli antag conf | SufuKO cytotox | Wnt3a counter
C(#Cc1ccccc1)C[N+]1(CC#Cc2ccccc2)CCCC1 | - | - | - | 76 | - | - | 75 | - | -
Cc1ccc(S(=O)(=O)N2C=C(c3ccccc3)c3ccccc3-c3ccccc32)cc1 | - | . | . | . | . | . | . | . | .
COc1ccc(NC(=O)NC2CCN(S(=O)(=O)c3ccc(F)cc3)CC2)cc1OC | - | . | . | . | . | - | . | . | .
Cc1ccc(-c2c[n+](Cc3ccc(Cl)cc3)c3n2CCC3)cc1 | - | - | - | 79.4 | - | - | 81.5 | 33.3 | -
CCOCCOC(=O)c1[nH]c2c(c1C)C(=O)CC(c1ccccc1)C2 (centres undefined) | - | - | - | - | - | - | 53 | 60 | -
COc1ccc(CNCC#Cc2ccccc2)cc1 | - | . | . | . | . | - | . | . | .
COc1ccc(-n2cc(-c3ccc(OC(F)F)cc3)[n+]3c2CCCCC3)cc1 | - | - | - | 81 | - | - | 83 | 33 | -
CCOc1ccc(NC(=S)NNc2ccnc3cc(Cl)ccc23)cc1 | - | - | - | 56 | - | - | 66 | - | -
Cc1ccc(C2N(c3ccccc3)C(=S)N3CCCN23)cc1 (centres undefined) | - | - | - | 99 | - | - | - | - | -
C/C(=N\Nc1ncc(Cl)cc1Cl)c1ccc(N2CCOCC2)cc1 | - | - | - | - | - | - | . | . | .
N#CCCCc1cn(-c2nc3ccccc3s2)nn1 | - | - | . | . | . | - | . | . | .
COc1ccc(-c2nn(-c3ccccc3)cc2C=O)cc1[N+](=O)[O-] | - | - | - | 55.3 | - | - | - | 32.9 | -
O=S(=O)(CCNCc1ccco1)NC1CCCCC1 | - | - | - | - | - | - | . | . | .
COC(=O)[C@]12C[C@H](CC(=O)NCC3CCCCC3)C(=O)N(CCc3ccc(OC)c(OC)c3)C1=C[C@H](C(C)(C)C)O[C@@H]2C | - | - | . | . | . | - | . | . | .
CC(=O)c1ccc(S(=O)(=O)Nc2ccc(-n3c(C)nc4ccccc4c3=O)cc2)cc1 | - | - | - | - | - | - | . | . | .
CCCNC(=O)C[C@@H]1C[C@H]2c3cc(NC(=O)c4ccc5c(c4)OCO5)ccc3O[C@H]2[C@@H](CO)O1 | - | - | - | . | - | - | . | . | .
C=CCSc1nnc(NC(=O)c2cccc(S(=O)(=O)N(C)c3ccccc3)c2)s1 | - | - | - | 74 | - | - | - | - | -
COc1cc(OC)c(OC)cc1CNC(=O)c1cccc(S(=O)(=O)N2CCc3ccccc3C2)c1 | - | 14 | - | 66 | - | - | 64 | 36 | 25
N#CCCN(Cc1cccnc1)C(=S)NC(=O)c1ccccc1 | - | - | - | - | - | - | . | . | .
Nc1ccc(Cn2ccc3c4c(N)nc(N)nc4ccc32)cc1 | - | - | - | 61 | - | - | 58 | - | 41
CCCCN1CCc2c(c3ccccc3n2Cc2ccccc2)C1 | - | - | - | 60 | - | - | - | - | -
O=C(CCNC(=O)c1ccc(Br)cc1)NCc1ccccn1 | - | - | - | - | - | - | . | . | .
O=C(Nc1ccc2c(c1)CCC2)c1ccc(Cl)nc1 | - | - | - | - | - | - | . | . | .
N#CCCn1c(C2CCCCC2)nc2ccccc21 | - | - | - | - | - | - | . | . | .
Cc1nn(CC(=O)NC(C)CCc2ccccc2)c(=O)c2nn(-c3ccccc3)c(C)c12 (centres undefined) | - | - | - | - | - | - | - | - | -
SMILES | COUP-TFII inh | GalR3 antag | Cardio protect | Gli-Sufu antag | FXN GAA850 act | SMARCA2 activ | Gli antag conf | SufuKO cytotox | Wnt3a counter
COC(=O)CNC(=O)[C@H](Cc1ccccc1)NC1(C(=O)NCCc2c[nH]c3ccccc23)CCCCC1 | - | . | . | . | . | . | . | . | .
Cc1ccc(OCCC(=O)N2CCN(c3ccc(O)cc3)CC2)cc1 | - | - | - | - | - | - | - | - | -
CC(C)(C)N(Cc1cn(Cc2ccccc2)nn1)S(=O)(=O)c1ccc(N2CCCC2)cc1Br | - | . | . | . | . | - | . | . | .
O=C1CCCC2=C1CC(C(=O)OCc1ccccc1)C(=O)N2Cc1ccccc1 (centres undefined) | - | - | - | - | - | - | . | . | .
COc1ccc(NS(=O)(=O)c2ccc(C)c(C(=O)NCC(c3ccco3)N3CCCCC3)c2)cc1 (centres undefined) | - | - | - | - | - | - | . | . | .
CC(C)(C)S(=O)N1C[C@H]2CC(=O)C(CCO)=C2[C@@H]1CCO (some centres undefined) | - | - | . | . | . | - | . | . | .
CCc1ccc(-c2cc(C)no2)cc1S(=O)(=O)NCCCN1CCN(c2ccccc2)CC1 | - | - | - | - | - | - | - | 29 | -
CC1=C(C(=O)N2CCCCCC2)CC(CC(=O)NCCc2ccccn2)C(=O)N1Cc1ccc(C(C)(C)C)cc1 (centres undefined) | - | - | . | . | . | - | . | . | .
CNC[C@@H]1Oc2ccc(NS(=O)(=O)c3ccc(OC)cc3)cc2CC(=O)N([C@H](C)CO)C[C@@H]1C | . | . | - | - | - | . | . | . | .
CC(=O)Nc1ccc(Nc2cc(C)nc3c(-c4ccc(Cl)cc4)cnn23)cc1 | - | - | - | - | - | - | . | . | .
CCN1CCN(CCOc2ccc(Cl)cc2)CC1 | - | - | - | - | - | - | . | . | .
COc1ccc(-c2nc(N)ncc2-c2csc(C)n2)c(O)c1 | - | - | - | 99.0 | - | - | - | - | -
Cn1cc(Cc2ccc(C(=O)N3CCN(Cc4ccccc4)CC3)cn2)c2ccccc21 | - | - | - | . | - | - | . | . | .
CCCNC(=O)c1ccccc1NC(=O)c1ccc2c(=O)n3c(nc2c1)CCC3 | - | - | - | 95.7 | - | - | - | - | -
CCCN(C(=O)COc1ccc(Cl)cc1Cl)c1c(N)n(Cc2ccccc2)c(=O)[nH]c1=O | - | - | - | - | - | - | . | . | .
O=C(O)c1nn(CC(=O)N2CCC(Cc3ccccc3)CC2)c(=O)c2ccccc12 | - | - | - | - | - | - | . | . | .
CCC(C)N(C(=O)CSc1nc(C)c(C)c(C)c1C#N)C1CCS(=O)(=O)C1 (centres undefined) | - | - | - | - | - | - | - | - | -
CC(C)(C)[C@H]1COC(=O)[C@H](NC(=O)OCC2c3ccccc3-c3ccccc32)C/C=C\C[C@@H](CC(=O)N[C@@H](CO)Cc2ccccc2)C(=O)N1 | - | - | - | 57.1 | - | - | 50.6 | - | -
Clc1ccc(-c2cn(-c3ccccc3)c3[n+]2CCS3)cc1 | - | - | - | 55.9 | - | - | 56.5 | - | -
